“And” between values parts separate entries of the source, which are not always exact repeats. Equal entries are not always repeated. Inconclusive results are not listed. The source made the active and inactive calls. The calls were made as follows, unless noted: active = hit-call score of the fitted dose curve at least 0.9, where 1 is the maximum; inconclusive = response in the unintended direction; inactive = score below 0.9.

Drawing on PubChem BioAssay (EPA / NIEHS), this text covers outcome and AC50 for 39 compounds.

Chain of E-selectin (Homo sapiens) (P16581 whole entry, looked up): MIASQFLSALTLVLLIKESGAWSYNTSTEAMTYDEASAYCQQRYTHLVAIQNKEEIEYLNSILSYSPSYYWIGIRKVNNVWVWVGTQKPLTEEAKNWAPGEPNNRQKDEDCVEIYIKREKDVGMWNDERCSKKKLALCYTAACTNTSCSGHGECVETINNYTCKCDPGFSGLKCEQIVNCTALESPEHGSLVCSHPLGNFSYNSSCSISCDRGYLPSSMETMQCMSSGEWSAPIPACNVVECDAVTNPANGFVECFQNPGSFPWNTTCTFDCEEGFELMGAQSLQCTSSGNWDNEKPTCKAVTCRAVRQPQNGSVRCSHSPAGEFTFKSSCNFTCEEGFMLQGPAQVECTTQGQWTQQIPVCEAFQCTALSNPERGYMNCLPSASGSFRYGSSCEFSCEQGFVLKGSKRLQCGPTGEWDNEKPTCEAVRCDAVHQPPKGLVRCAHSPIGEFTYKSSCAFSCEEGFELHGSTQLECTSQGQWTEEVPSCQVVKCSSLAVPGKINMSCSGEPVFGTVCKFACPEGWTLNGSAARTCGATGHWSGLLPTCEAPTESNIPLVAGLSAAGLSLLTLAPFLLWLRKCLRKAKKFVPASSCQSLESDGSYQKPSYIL
Chain of human Retinoid X Receptor beta (RXRb), RXRB (gene 6257) (P28702 whole entry, looked up): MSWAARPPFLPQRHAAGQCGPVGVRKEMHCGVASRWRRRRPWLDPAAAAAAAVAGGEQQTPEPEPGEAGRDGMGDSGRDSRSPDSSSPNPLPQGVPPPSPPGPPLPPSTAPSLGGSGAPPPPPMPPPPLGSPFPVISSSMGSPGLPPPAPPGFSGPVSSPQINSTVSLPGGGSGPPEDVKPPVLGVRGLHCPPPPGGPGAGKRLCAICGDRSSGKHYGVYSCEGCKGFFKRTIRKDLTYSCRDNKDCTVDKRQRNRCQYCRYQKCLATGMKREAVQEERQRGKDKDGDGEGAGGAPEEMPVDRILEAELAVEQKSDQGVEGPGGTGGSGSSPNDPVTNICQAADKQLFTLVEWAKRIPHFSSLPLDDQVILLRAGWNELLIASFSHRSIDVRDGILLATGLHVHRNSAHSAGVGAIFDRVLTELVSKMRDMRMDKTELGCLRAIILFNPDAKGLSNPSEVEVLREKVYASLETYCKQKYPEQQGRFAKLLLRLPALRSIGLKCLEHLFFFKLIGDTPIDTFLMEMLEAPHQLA

The target in one assay is Retinoic acid receptor RXR-alpha (Homo sapiens) (UniProt P19793). Briefly: ATG_RXRa_TRANS: Attagene TRANS-FACTORIAL HepG2 Assay for human Retinoid X Receptor alpha (RXRa) (AID 2283012).
Chain of Retinoic acid receptor RXR-alpha (Homo sapiens) (P19793 whole entry, looked up): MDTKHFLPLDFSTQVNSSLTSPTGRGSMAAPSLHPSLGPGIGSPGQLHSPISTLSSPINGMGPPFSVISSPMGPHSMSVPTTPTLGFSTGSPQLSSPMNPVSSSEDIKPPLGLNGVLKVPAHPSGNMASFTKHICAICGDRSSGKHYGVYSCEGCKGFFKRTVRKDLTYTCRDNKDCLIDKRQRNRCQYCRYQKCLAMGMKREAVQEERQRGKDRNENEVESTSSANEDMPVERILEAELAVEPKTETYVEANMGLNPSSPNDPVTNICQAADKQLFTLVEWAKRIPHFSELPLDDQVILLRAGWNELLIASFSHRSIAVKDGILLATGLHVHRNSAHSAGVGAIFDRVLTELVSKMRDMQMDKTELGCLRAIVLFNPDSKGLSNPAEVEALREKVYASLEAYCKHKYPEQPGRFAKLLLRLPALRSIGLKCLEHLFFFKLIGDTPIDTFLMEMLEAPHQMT
Details: not given
The procedure, abridged:
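Transient transfection of human HepG2 with multiple GAL4-UAS reporter constructs; 24 h compound exposure; total RNA isolated, reverse-transcribed, PCR-amplified, 6-FAM labelled, HpaI-cut, resolved by capillary electrophoresis. Positive-direction fit versus DMSO.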
On to `COc1ccc(CCN2CCC(Nc3nc4ccccc4n3Cc3ccc(F)cc3)CC2)cc1`, for which the result was inactive.

Usually AC50 stands for the concentration giving half of the maximal activity seen. `CCC(C)c1cc([N+](=O)[O-])cc([N+](=O)[O-])c1OC(=O)OC(C)C` (centres undefined): the half-maximal activity concentration (AC50) was 32.6 µM (active).

Take `c1ccc2cc(Nc3ccc(Nc4ccc5ccccc5c4)cc3)ccc2c1`: the result was inactive.

For the compound `CC(C)(C)CC(C)(C)c1ccc(OCCOCC[N+](C)(C)Cc2ccccc2)cc1`, the outcome was inactive. In the case of `CC(C)(N=C=O)c1cccc(C(C)(C)N=C=O)c1`, the result was inactive.

In the case of `C1=CC2C3C=CC(C3)C2C1` (centres undefined), the outcome was inactive.

Turning to `CC1(C)CCC[C@]2(C)[C@H]3CCO[C@]3(C)CC[C@@H]12`, the compound was classed as inactive.

Take `CS(=O)(=O)c1ccc(C2=C(c3ccccc3)C(=O)OC2)cc1`: the compound was called inactive.

Another assay addresses human Retinoid X Receptor beta (RXRb), RXRB (gene 6257) (UniProt P28702). Briefly: ATG_RXRb_TRANS: Attagene TRANS-FACTORIAL HepG2 Assay for human Retinoid X Receptor beta (RXRb) (AID 2283013).
Details: not given
The procedure, abridged: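 Transfect HepG2 with GAL4-UAS multi-reporter constructs (chimeric NR-Gal4, TRANS format); dose compound 24 h; isolate RNA, RT-PCR, FAM primer extension, HpaI digest; quantify by capillary electrophoresis; positive direction vs DMSO.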
On to `C=C(C)C1CC=C(C)C(=O)C1` (centres undefined), for which the result was inactive. On the same count and under the same terms, the same measure for `CC(=O)O[C@@H]1C[C@@H]2CC[C@@]1(C)C2(C)C`: “inactive”.

As for `CCCCCC(C)=O`, the outcome was inactive. In the case of `CCCCCCCCCC(C)C=O` (centres undefined), the compound was called inactive.

In the case of `CS(=O)(=O)c1ccc(Cl)cc1`, the outcome was inactive.

On to `OCCc1ccccc1`, for which the compound was classed as inactive. On the same count and under the same terms, the same measure for `NC(=S)NNC(N)=S`: “inactive”. Regarding `OC[C@H]1O[C@@H]2O[C@H]3[C@H](O)[C@@H](O)[C@@H](O[C@H]4[C@H](O)[C@@H](O)[C@@H](O[C@H]5[C@H](O)[C@@H](O)[C@@H](O[C@H]6[C@H](O)[C@@H](O)[C@@H](O[C@H]7[C@H](O)[C@@H](O)[C@@H](O[C@H]8[C@H](O)[C@@H](O)[C@@H](O[C@H]9[C@H](O)[C@@H](O)[C@@H](O[C@H]1[C@H](O)[C@H]2O)O[C@@H]9CO)O[C@@H]8CO)O[C@@H]7CO)O[C@@H]6CO)O[C@@H]5CO)O[C@@H]4CO)O[C@@H]3CO`, the outcome was inactive. Still for that read-out and setting: the same measure for `CC(C)CCCCCCc1ccc(OCCOCCO)cc1`: “inactive”.

`CCCCC(CC)(CO)CO`: the compound was classed as inactive.

Turning to `CCC(C)S` (centres undefined), the outcome was inactive. The same measure, in the same setting: as for `COC(CC(C)CCCC(C)(C)O)OC` (centres undefined), the entry is “inactive”. On to `Brc1ccc(Br)c(Br)c1`, for which the AC50 was 137 µM (active).

As to `CCOC(=O)CCc1ccccc1`, the result was inactive.

As for `COc1ccccc1N=Nc1c(S(=O)(=O)O)cc2cc(S(=O)(=O)O)cc(NC(C)=O)c2c1O`, the compound was classed as inactive. Take `CN(C)c1cccc(O)c1`: the compound was classed as inactive. Same read-out and setting: the same measure for `C1CCOC1`: “inactive”.

As to `O=P(O)(O)O`, the compound was classed as inactive.

For `COc1cc([C@@H]2c3cc4c(cc3[C@@H](O[C@@H]3O[C@@H]5CO[C@@H](C)O[C@H]5[C@H](O)[C@H]3O)[C@H]3COC(=O)[C@H]23)OCO4)cc(OC)c1O`, the compound was called inactive. Regarding `C=COCCOCCOC=C`, the outcome was inactive. Still for that read-out and setting: as for `CN1C(=O)c2ccccc2C1=O`, the entry is “inactive”. On to `CCCCCCCCCCCC(=O)OCC(O)CO` (centres undefined), for which the AC50 was 100 µM (active). With `ON=C1CCCCC1`, the call was inactive. With `C1CCCCC1`, the compound was called inactive. The same measure, in the same setting: the same measure for `C=CCOC(=O)CCCCCC`: “inactive”; for `Nc1ccc2c(O)cc(S(=O)(=O)O)cc2c1`: “inactive”.

Consider `Cc1c(Cl)cccc1[N+](=O)[O-]`, for which the result was inactive. On the same count and under the same terms, as for `CCCCCCCC/C=C\CCCCCCCC(=O)OCC`, the entry is “inactive”; as for `[O-]n1ccccc1=S.[O-]n1ccccc1=S.[Zn+2]`, “inactive”; as for `O=CCc1ccccc1`, “inactive”.

On to `C=C(C)CNCC`, for which the outcome was inactive.

In the next assay the target is human Thyroid Receptor alpha (THRa1), THRA (gene 7067) (UniProt P10827). Briefly: ATG_THRa1_TRANS: Attagene TRANS-FACTORIAL HepG2 Assay for human Thyroid Receptor alpha (THRa1) (AID 2283014).
Chain of human Thyroid Receptor alpha (THRa1), THRA (gene 7067) (P10827 whole entry, looked up): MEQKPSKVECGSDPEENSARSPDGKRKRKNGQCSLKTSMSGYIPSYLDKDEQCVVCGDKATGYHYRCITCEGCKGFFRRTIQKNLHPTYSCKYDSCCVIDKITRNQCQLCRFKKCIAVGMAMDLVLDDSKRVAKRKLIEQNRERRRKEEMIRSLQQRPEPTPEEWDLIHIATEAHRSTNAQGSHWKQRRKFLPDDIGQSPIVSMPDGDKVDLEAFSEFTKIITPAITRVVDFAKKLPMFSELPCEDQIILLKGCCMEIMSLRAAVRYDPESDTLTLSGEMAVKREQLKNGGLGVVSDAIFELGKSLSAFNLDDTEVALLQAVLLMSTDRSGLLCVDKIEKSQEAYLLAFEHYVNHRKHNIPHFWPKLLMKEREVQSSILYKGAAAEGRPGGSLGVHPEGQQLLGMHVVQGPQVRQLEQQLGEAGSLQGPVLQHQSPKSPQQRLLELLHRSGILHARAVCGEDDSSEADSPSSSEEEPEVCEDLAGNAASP
Details: not given
The procedure, abridged:
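Transient HepG2 transfection, NR-Gal4 chimera driving GAL4-UAS reporters; 24 h compound exposure; total RNA, oligo(dT) RT, PCR, fluorescent primer extension, capillary electrophoresis. Upward direction vs DMSO control.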
Regarding `COc1ccc(CCN2CCC(Nc3nc4ccccc4n3Cc3ccc(F)cc3)CC2)cc1`, the outcome was inactive.

As for `OCCc1ccccc1`, the call was inactive. The same measure, in the same setting: the same measure for `CCC(C)c1cc([N+](=O)[O-])cc([N+](=O)[O-])c1OC(=O)OC(C)C` (centres undefined): “inactive”; for `c1ccc2cc(Nc3ccc(Nc4ccc5ccccc5c4)cc3)ccc2c1`: “inactive”. On the same count and under the same terms, as for `CC(C)(C)CC(C)(C)c1ccc(OCCOCC[N+](C)(C)Cc2ccccc2)cc1`, the entry is “inactive”. On the same count and under the same terms, the same measure for `C1=CC2C3C=CC(C3)C2C1` (centres undefined): “inactive”; for `COc1cc([C@@H]2c3cc4c(cc3[C@@H](O[C@@H]3O[C@@H]5CO[C@@H](C)O[C@H]5[C@H](O)[C@H]3O)[C@H]3COC(=O)[C@H]23)OCO4)cc(OC)c1O`: “inactive”; for `CS(=O)(=O)c1ccc(C2=C(c3ccccc3)C(=O)OC2)cc1`: “inactive”. As to `C=C(C)CNCC`, the result was inactive.

Read-out in the next assay: E-selectin (Homo sapiens) (UniProt P16581)
Briefly: BSK_3C_Eselectin: BioMAP Diversity Plus: 3C Assay for Eselectin Biomarker Activity (AID 2283015; active = hit-call score of the fitted dose curve at least 0.9, where 1 is the maximum; inactive = score below 0.9;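 as to outcome: cell surface E-selectin protein quantified by ELISA 24 h after dosing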). The following applies: primary human endothelial cells (HUVEC); actives raise or lower the signal. The procedure, abridged:
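HUVEC, 3C stimulation; compound exposure 24 h; E-selectin by ELISA; gain- or loss-of-signal fitted bidirectionally vs DMSO baseline.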
Regarding `COc1ccc(CCN2CCC(Nc3nc4ccccc4n3Cc3ccc(F)cc3)CC2)cc1`, the AC50 is 5 µM (active).

Consider `CCC(C)c1cc([N+](=O)[O-])cc([N+](=O)[O-])c1OC(=O)OC(C)C` (centres undefined), for which the AC50 was 17.9 µM (active). Regarding `c1ccc2cc(Nc3ccc(Nc4ccc5ccccc5c4)cc3)ccc2c1`, the result was inactive. As to `CC(C)(C)CC(C)(C)c1ccc(OCCOCC[N+](C)(C)Cc2ccccc2)cc1`, the AC50 was 6.62 µM (active). With `CC(C)(N=C=O)c1cccc(C(C)(C)N=C=O)c1`, the outcome was inactive.

On to `C1=CC2C3C=CC(C3)C2C1` (centres undefined), for which the result was inactive.

On to `CC1(C)CCC[C@]2(C)[C@H]3CCO[C@]3(C)CC[C@@H]12`, for which the AC50 was 36.9 µM (active) and 34.3 µM (active). As for `CS(=O)(=O)c1ccc(C2=C(c3ccccc3)C(=O)OC2)cc1`, the outcome was inactive.

Read-out in the next assay: Interleukin-1 alpha (IL1a), IL1A (gene 3552)
Kind of assay: BSK_BE3C_IL1a: BioMAP Diversity Plus: BE3C Assay for Interleukin-1 alpha (IL1a) Biomarker Activity (AID 2283016; active = hit-call score of the fitted dose curve at least 0.9, where 1 is the maximum; inactive = score below 0.9). The following applies: primary human bronchial epithelial cells; actives raise or lower the signal. In a few lines:
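BE3C primary human bronchial epithelium; cpd 24 h; IL-1a by ELISA; bidirectional fit vs DMSO; parallel SRB (0.1% SRB, 10% TCA fix, 560 nm) for cytotoxicity.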
`COc1ccc(CCN2CCC(Nc3nc4ccccc4n3Cc3ccc(F)cc3)CC2)cc1`: the result was inactive.

With `CCC(C)c1cc([N+](=O)[O-])cc([N+](=O)[O-])c1OC(=O)OC(C)C` (centres undefined), the AC50 was 25.4 µM (active). Regarding `c1ccc2cc(Nc3ccc(Nc4ccc5ccccc5c4)cc3)ccc2c1`, the AC50 was 0.147 µM (active). Still for that read-out and setting: as for `CC(C)(C)CC(C)(C)c1ccc(OCCOCC[N+](C)(C)Cc2ccccc2)cc1`, the figure is 7.26 µM (active).

Take `CC(C)(N=C=O)c1cccc(C(C)(C)N=C=O)c1`: the outcome was inactive.

Turning to `C1=CC2C3C=CC(C3)C2C1` (centres undefined), the result was inactive. Take `CC1(C)CCC[C@]2(C)[C@H]3CCO[C@]3(C)CC[C@@H]12`: the AC50 is 28.7 µM (active) and 29.6 µM (active). With `CS(=O)(=O)c1ccc(C2=C(c3ccccc3)C(=O)OC2)cc1`, the result was inactive.
